Data taken from PubChem BioAssay AID743402 (Broad Institute, 2014).
Hit rate of the full screen: of about 1,200 compounds, about 140 (12%) were called active.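 The calls were made as follows: active = fitted curve falls past -35% activity change at a dose under twice the top valid dose, in every replicate test; inconclusive = replicate tests disagree on the call; inactive = the rest, including activity in the opposite direction.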 A selection follows.

Assay: restoration of mutant CFTR halide transport – FRT cells, YFP quenching, cherry-pick, dose response (AID 743402);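 also: compounds act as correctors raising surface CFTR-F508del before acute activation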
Details: FRT CFTR-F508del YFP iodide quenching, 24 h, channel opened with forskolin and a potentiator; series mostly up to 26 µM

Activity change, negative = more quenching (active), inactive:
COc1ccc(C(=O)OCC(=O)N2C(C)CCCC2C)cc1S(=O)(=O)N1CCOCC1 (stereo not given)
Cc1ccc(/C=N/NC(=O)c2ccc3ccccc3c2)s1
COc1ccc(C2=Nn3c(nnc3-c3ccccc3F)SC2)cc1OC1CCOC1 (stereo not given)
O=C(N/N=C/c1c(O)ccc2ccccc12)c1ccc(CO)nc1
C[C@H](CO)N1C[C@H](C)[C@@H](CN(C)Cc2ccc(Cl)c(Cl)c2)Oc2ccc(NC(=O)Nc3ccc(C(F)(F)F)cc3)cc2CC1=O
Cc1cc(NCc2ccccn2)n2nc(C)c(-c3ccccc3)c2n1
COc1ccc(OC)c(/C(C)=N\NC(=O)c2cc3cc(Cl)ccc3n2C)c1
COc1ccc(CCNc2c3ccccc3nc3ccccc23)cc1OC
CCOC(=O)c1sc(Nc2nc(C)cc(C)n2)nc1C
COc1ccc(C)cc1Nc1c2c(nc3ccccc13)CCC2
O=S(=O)(Cc1ccc(Cl)cc1Cl)c1ccc(Cl)cc1
Cc1onc(-c2ccccc2Cl)c1C(=O)N1CCN(c2cccc(Cl)c2)CC1
CCN(Cc1ccccc1)c1ccc(/C=N/N=C(N)N)cc1
Cc1nn2cc(-c3cccc(Cl)c3)cnc2c1Br
N#C[C@H]1[C@H](c2ccc(C3=CCCCC3)cc2)[C@@H](CO)N1C(=O)NC1CCCCC1
CCc1ccc(OCc2n[nH]c(=S)n2C(C)CCCC(C)C)cc1 (stereo not given)
CCOc1ccc2[nH]c(C(=O)N/N=C/c3ccc(OC)cc3)cc2c1
O=C(N/N=C/c1cccs1)c1cc(C2CC2)nc2ccccc12
C/C(=N\NC(=O)c1cc(-c2cccs2)nc2ccccc12)c1ccccn1
CCOC(=O)c1cc2c(=Cc3ccc(N(C)C)cc3)c3ccccc3n2[n+]1C
O=C1c2ccccc2C(=O)c2c1cccc2N1CCCC1
Cc1ccc(S(=O)(=O)N2CCCCC2CCNC(=O)C(=O)NCc2ccccc2)cc1 (stereo not given)
COc1ccc(NC(=O)Nc2ccc3c(c2)C(=O)N([C@H](C)CO)C[C@@H](C)[C@H](CN(C)Cc2ccc(C(F)(F)F)cc2)OCCCC[C@H](C)O3)cc1
COc1ccc(COc2cc(-c3cccc(OC)c3)nc3ccc(NC(=O)c4ccc(OC)cc4)cc23)cc1
CCCCN1C(=O)CC(C(=O)OCC)=C1C
CC1(C(=O)NCc2cccs2)Cc2c(-c3ccc4c(c3)OCO4)ccnc2O1 (stereo not given)
CC1=NN(c2ccccc2)C(=O)C1N=Nc1cccc(O)c1 (stereo not given)
O=C1CC(c2ccccc2)CC2=C1C=Nc1ccccc1N2 (stereo not given)
CCc1c(C)nc2ncnn2c1NCCc1ccc(OC)cc1
COc1ccc(CCNc2ncnc3c2oc2ccccc23)cc1OC
O=C1CN(S(=O)(=O)Cc2ccccc2)C[C@@H]2[C@@H](c3ccc(C#Cc4cccc(F)c4)cc3)[C@H](CO)N12
Cc1ccc2nc(-c3ccc4c(c3)OCCO4)cn2c1
CCCCNC(=O)C(=O)Nc1ccc2c(c1)N(S(=O)(=O)c1cccs1)CCC2
COc1cccc(/C=N/NC(=O)C(=O)Nc2ccccc2OC(F)(F)C(F)F)c1O
Cc1ccc(-c2nn(-c3ccccc3)cc2C(=O)N2CCN(c3ccccn3)CC2)cc1
COc1ccc(S(=O)(=O)N(C(=O)C(C)C)c2ccc3oc(=O)sc3c2)cc1
COc1nc(-c2ccccc2)cc(-c2ccc3c(c2)OCO3)c1C#N
C/C(=N\NC(=O)c1c(Cl)c(C)nn1C)c1ccc(NC(=O)C2CCC2)cc1
COc1ccc2c(c1)sc(N)[n+]2Cc1cc(C)cc2cccnc12
CCN(CC)c1ccc(/C=N/NC(=O)c2ccco2)c(O)c1
Cc1cc(N/N=C/c2ccccc2O)c2ccccc2n1
Cc1ccccc1-c1nc(CS(=O)(=O)CC(=O)NCc2ccccc2)c(C)o1
Cc1ccc(-c2ccc3c(c2)O[C@H](CN(C)Cc2ccccn2)[C@@H](C)CN([C@H](C)CO)S3(=O)=O)cc1
COc1ccc(S(=O)(=O)Nc2ccc3c(c2)C(=O)N([C@H](C)CO)C[C@@H](C)[C@@H](CN(C)Cc2ccc(Cl)c(Cl)c2)O3)cc1
c1coc(-c2nc3ccccc3s2)c1
Clc1ccc2c(c1)-c1ccccc1C1=NCCN12
Cc1ccc(N(C)S(=O)(=O)c2ccc(-c3cnc(C4CC4)o3)cc2)cc1
Cc1ccnc2c1ccc1cccnc12
Cc1ccc(COc2ccccc2-c2cc(C(=O)N/N=C/c3cccnc3)[nH]n2)cc1
CC(C)(C)c1cc(C(=O)NN)n(Cc2ccc(Cl)cc2Cl)n1
COc1ccccc1Nc1c2c(nc3ccccc13)CCC2
CC(=NNC(=S)N1CC2CCC(CC2)C1)c1cnccn1
COc1cc(NC(=O)N2CCNC2=O)cc(C(=O)Nc2cccc(C(F)(F)F)c2)c1
COc1ccc(-c2ccc3oc(-c4ccc(OC)cc4)c(C#CCO)c3c2)cc1
COCCCN=C1NN=C(c2cc(C)n(Cc3ccco3)c2C)CS1
CC(=O)N1CCc2c(sc(NC(=O)c3ccc4c(c3)OCCO4)c2C#N)C1
O=C(c1cccc(S(=O)(=O)N2CCN(c3ccc(F)cc3)CC2)c1)N1CCCC(C(F)(F)F)C1 (stereo not given)
COc1ccccc1C(=O)NC(=S)/C=C1/N(C)c2ccccc2C1(C)C
COc1cc2c(C#CCCO)c(-c3ccsc3)oc(=O)c2cc1OC
CC(=O)NC(c1ccc(C(C)C)cc1)c1ccc2cccnc2c1O (stereo not given)
O=C(Nc1cccc(C2=NCCN2)c1)Nc1cccc(C2=NCCN2)c1
Cc1ccc2c(c1)CCCN2C(=O)CCc1nc2ccccc2c(=O)[nH]1
COc1ccc2cc(CN(CC3CCCO3)C(=S)Nc3ccccc3)c(=O)[nH]c2c1 (stereo not given)
COc1ccc(Nc2nc3cc(-c4sccc4C)sc3c(=O)n2C)cc1OC
Cc1ccc2cc(CN(CC3CCCO3)C(=S)Nc3ccccc3)c(=O)[nH]c2c1C (stereo not given)
CCOC(=O)N1CCC(NC(=O)c2ccc3c(c2)N=C(C)c2c(C)ccc(C)c2S3)CC1
O=C(Nc1ccc(Br)cn1)c1cccc2ccccc12
Cc1cc2c(cc1S(=O)(=O)Nc1ccc(F)cc1)n(C)c(=O)c(=O)n2C
CC(=O)Nc1ccc(S(=O)(=O)NC2=C(N3CCN(Cc4ccccc4)CC3)C(=O)c3ccccc3C2=O)cc1
N#Cc1c(-c2ccc(F)cc2)c(-c2ccc(F)cc2)nn(CCO)c1=O
C[C@@H]1CN([C@H](C)CO)C(=O)c2cc(NS(=O)(=O)c3ccc(Cl)cc3)ccc2O[C@@H]1CN(C)Cc1ccc(-c2ccccc2)cc1
COc1ccc2c3c([nH]c2c1)[C@H](CO)N(C(=O)C1CCOCC1)CC31CCN(Cc2cccc(F)c2)CC1
Cc1cc(C(=O)N/N=C/c2ccc(N(C)C)cc2)c2ccccc2n1
NCC(=O)NNC(=O)OCC1c2ccccc2-c2ccccc21
COc1ccc(OC)c(-c2cc(-c3cccnc3)nc(N)c2C#N)c1
COc1cccc(N=Nc2ccc3cccnc3c2O)c1
COc1cc(/C=C2/SC(=Nc3ccc(O)cc3)NC2=O)cc(OC)c1O
O=C1NC(=Nc2ccc(O)cc2)S/C1=C/c1ccco1
CC(=O)c1ccc(Nc2cc(C)nc3c(C)cc(C)cc23)cc1
COc1ccc(Nc2nc(-c3sc(C)nc3C)cs2)cc1
COc1ccc(-c2ccc3c(c2)[C@H]2[C@H](CCN2S(=O)(=O)c2ccc(OC)cc2)[C@@H](CO)N3C)cc1
Cc1cccc(N2CCN(C(=O)c3c(-c4ccccc4)noc3C)CC2)c1C
C[C@@H]1CN([C@@H](C)CO)C(=O)c2cc(NS(=O)(=O)c3ccc(Cl)cc3)ccc2O[C@@H]1CN(C)Cc1ccc(C(F)(F)F)cc1
Nc1[nH]c(C(=O)c2ccccc2)c(-c2ccccc2C(F)(F)F)c1C(=O)NCCc1c[nH]c2ccccc12
Cc1cc(C)c2nc(Cl)c(CN(Cc3ccco3)C(=O)Nc3ccccc3C)cc2c1
COc1ccc(-c2ccnc(-c3ccc(O)cc3)n2)cc1
O=C(c1ccc(Br)cc1)c1cc([N+](=O)[O-])ccc1N1CCOCC1
COc1ccc([N+](=O)[O-])cc1Nc1c2ccccc2nc2ccccc12
COC(=O)/C=C/c1ccccc1S(=O)(=O)N(Cc1ccccc1)Cc1ccco1
NS(=O)(=O)c1ccc(S(=O)(=O)N(CCc2ccccc2)Cc2ccccn2)cc1
CCN1CCN(c2cc(C)c3cc(NC(=O)c4ccc(OC)c(OC)c4)ccc3n2)CC1
N=C1/C(=C/c2cccn2CCOc2ccccc2)C(=O)N=C2SC=C(c3ccccc3)N12
O=C1C=C(NCCc2cc(Br)c(O)c(Br)c2)C(=O)c2ncccc21
Nc1c(C(=O)c2ccco2)oc2ccccc12
Nc1ccn(C2OC(CO)C(O)C2O)c(=O)n1 (stereo not given)
O=C(CCCl)Nc1nc2c(s1)CCc1ccccc1-2
C[C@H]1CN([C@@H](C)CO)S(=O)(=O)c2ccc(C#CC3CCCCC3)cc2O[C@H]1CN(C)Cc1cccnc1
CCOC(=O)c1ccc(N2CCOCC2)c(NC(=O)c2c(-c3ccccc3)noc2C)c1
CCN(CC)c1ccc(/C=N/NC(=O)c2cnccn2)cc1
COc1ccc(NC(=O)c2cc(S(=O)(=O)N3CCOCC3)ccc2C)cc1S(=O)(=O)N1CCOCC1
